# According to PubChem BioAssay (NCI):
# The panel holds about 83,000 compounds, 20% with a hit somewhere; the sample as a whole holds those more often.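 Single-concentration screen, 48 h exposure, 96-well plates. Endpoint: percent growth. Below 10 = active.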 Values without a mark were called inactive. Activity calls are given as the source filed them.
# System: HL-60(TB) leukemia
# Experiment: NCI-60 one-dose screen, 48 h (100 = growth as untreated, 0 = no growth, -100 = all killed)
# Conditions: 10 µM unless noted
row,Compound,growth
1,CCOC(=O)Oc1c(OC)cc(C(=O)c2ccc(OC)c(OC(=O)CCl)c2OC)cc1OC,-30.9% (active)
2,Cc1c(N(C)CS(=O)(=O)O)c(=O)n(-c2ccccc2)n1C,96%
3,CC1=C(C(=O)/C=C/c2c[nH]c3ccccc23)C(c2ccccc2)NC(=S)N1 (centres undefined),99.5%
4,Cc1nc(S(=O)(=O)c2ccccc2)c(S(=O)(=O)Cc2ccc([N+](=O)[O-])cc2)o1,89.9%
5,NC(=O)c1ccccc1OCC(O)CO (centres undefined),108%
6,Cc1ccc(C(C)C)c(OCC(=O)O)c1,117%
7,Cc1ccc(NC(=O)c2nc(S(C)(=O)=O)oc2-c2ccc(F)cc2)cc1Nc1ccc2ncn(C)c(=O)c2c1,46.5%
8,Clc1ccc2c(NCCCn3cnc4c(N5CCCC5)nc(Cl)nc43)ccnc2c1,81.6%
9,CN1CCN(C(=O)OCCOCCOC(=O)N2CCN(C)CC2)CC1,98.2%
10,O=C1OCC/C1=C\OCCCO/C=C1\CCOC1=O,104%
11,O=C1c2cc(Cl)ccc2Oc2cc([N+](=O)[O-])ccc2N1c1ccc(F)cc1F,76%
12,O=C(/C(=C\c1ccc([N+](=O)[O-])cc1)S(=O)Cc1ccc(F)cc1)c1ccc(F)cc1 (centres undefined),5.72% (active)
13,CN(C(=O)c1ccccc1)N(C)C(=O)c1ccccc1,92.8%
14,O=c1nc(NO)[nH]c(=O)n1Cc1ccccc1,105%
15,CCN1CCN(c2nc(NCCCNc3ccnc4cc(Cl)ccc34)c3ccccc3n2)CC1,-51.4% (active)
16,Nc1nc(Cl)cc(=O)n1Cc1ccccc1,100%
17,CC(C)(C)n1cc(-c2ccnc(NCCNS(=O)(=O)c3cccc4ccccc34)c2)c(-c2cccc(O)c2)n1,71%
18,CCn1cc(-c2ccnc(NCCNS(=O)(=O)c3cccc4ccccc34)c2)c(-c2cccc(O)c2)n1,103%
19,C[C@@H]1C=C2C(=O)O[C@@H]3CC[C@H](C1)[C@]23O,72.4%
20,CC1SC(c2ccccc2O)N(NC(=O)CCC(=O)c2nc3ncccc3[nH]2)C1=O (centres undefined),101%

row,Compound,growth
1,Nc1nc(N)c2c(n1)NC1(C=C(O)c3ccccc31)C1=C(N2)c2ccccc2C1=O (centres undefined),71%
2,COc1ccc(S(=O)(=O)N2CCCCC2)cc1NC(=O)c1[nH]c(C)c2c1CCCCC2=O,-10.9% (active)
3,Nc1ncnc2[nH]ncc12,3.02% (active)
4,O/N=C1\c2ccccc2-c2ccc(Br)cc21,109%
5,O=S(=O)(NCCNc1nccc(-c2c(-c3ccc(F)c(O)c3)nc3sccn23)n1)c1ccc(Cl)cc1,-26.9% (active)
6,COc1ccc(Cn2nc(-c3ccccc3)c3c2CCc2cnoc2-3)cc1,69.4%
7,CN1CCN(Cc2ccc(NC(=O)c3cncc(C#Cc4ccc(N)nc4)c3)cc2C(F)(F)F)CC1,-38.5% (active)
8,COc1ccc(-c2nc3sccn3c2-c2ccnc(S(C)(=O)=O)n2)cc1,55.4%
9,COc1ccc(Nc2ncccc2/C=C/C(=O)c2cc(OC)c(OC)c(OC)c2)cc1,-42.4% (active)
10,N=C(c1ccccc1)N(Cc1ccccc1)Cc1ccccc1,82.6%
11,COC1C(O)CC(OC2CC(OC3CC(O[C@@H]4C(=O)c5c(cc6cc(OC7CC(OC8CC(O)C(O)C(C)O8)C(O)C(C)O7)c(C)c(O)c6c5O)CC4[C@H](OC)[C@@H](O)C(C)=O)OC(C)C3O)OC(C)C2O)OC1C (some centres undefined),14.3%
12,CN(CCCNC(=O)CCOCCOCCOCCNC(=O)Cc1ccc2ccc3cccc4ccc1c2c34)CCCNc1cc(-c2ccc3ccccc3c2)nc2ccccc12,-77.6% (active)
13,COc1cc(-c2cc(-c3nc4cc(Cl)c(Cl)cc4[nH]3)[nH]n2)cc(OC)c1OC,14.2%
14,C[C@H](Oc1cc(-c2cnn(C3CCNCC3)c2)cnc1N)c1c(Cl)ccc(F)c1Cl,58.3%
15,C[Si](C)(C)Cc1ccccc1,125%
16,COc1ccc(Nc2ccnc(NCCNc3ccnc4cc(Cl)ccc34)n2)cc1,39%
17,Cc1ccc(C2CC3c4ccccc4C2C2CCCCN32)cc1 (centres undefined),52.8%
18,C#Cc1ccc(-n2c(/C=C/c3cc(OC)cc(OC)c3)nc3ncccc3c2=O)cc1,68.1%
19,Cc1cc(O)c(C2=NN(c3ccc(S(N)(=O)=O)cc3)C(/C=C/c3ccccc3)C2)cc1Cl (centres undefined),89.7%
